Laboratory results published in PubChem BioAssay (NCATS).
Records with an inconclusive call do not appear. Active and inactive are the calls of the source. Calls come from the whole dose curve; as a rule, active = well fitted inhibition curve with a large enough effect; inconclusive = small, poorly fitted or top-dose-only effect; inactive = flat fitted curve, though single readings scatter.

Assays:
Experiment in all cases: qHTS profiling for inhibitors of Plasmodium falciparum proliferation (AID 504749); note: nearly all actives have a fitted effect of over 60% in size
Conditions in all cases: P. falciparum in erythrocytes, SYBR Green DNA, 72 h; series mostly up to 28.7 µM
[1] = test system: FAB9
How it was run: (§1)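 In a 72 h erythrocytic culture (37 C, humidified, 5% CO2) at 2.5% hematocrit and 0.3% starting parasitemia, compounds were tested; SYBR Green I in detergent lysis buffer stained parasite DNA overnight.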

[2] = test system: GB4
How it was run: as §1

[3] = test system: ICS
How it was run: as §1

[4] = test system: N140
How it was run: as §1

[5] = test system: P94_40
How it was run: as §1

[6] = test system: PC15
How it was run: as §1

[7] = test system: TAB109
How it was run: as §1

[8] = test system: TAB165
How it was run: as §1

[9] = test system: W2
How it was run: as §1

[10] = test system: JCK
How it was run: as §1

[11] = test system: P93_24
How it was run: as §1

[12] = test system: PC49
How it was run: as §1

[13] = test system: ECU
How it was run: as §1

[14] = test system: HB3
How it was run: as §1

[15] = test system: PAD
How it was run: as §1

[16] = test system: PC26
How it was run: as §1

[17] = test system: SC27B
How it was run: as §1

[18] = test system: TAB113
How it was run: as §1

Measured: Potency
Potency is the fitted concentration of half-maximal effect.

CC(C)NC[C@@H](O)COc1cccc2ccccc12
active: [2] 12 µM | [3] 7.08 µM | [4] 12.6 µM | [5] 12.6 µM | [6] 8.91 µM | [7] 12.6 µM | [8] 7.94 µM | [9] 1.69 µM
inactive: [1]

O=C(N/N=C/c1ccccc1O)c1ccncc1
inactive: [1] | [10] | [6] | [12]
active: [3] 3.55 µM | [11] 10 µM | [5] 10 µM | [7] 12.6 µM | [8] 5.62 µM | [9] 6.01 µM

CC(Cc1cccc(C(F)(F)F)c1)NCCOC(=O)c1ccccc1 (stereo not given)
not listed: [2] | [9]
inactive: all other assays above

C[C@@H]1C(=O)NC2=Nc3cccc(Cl)c3CN21
not listed: [2] | [3] | [18]
inactive: all other assays above

CO/N=C1\CN(c2nc3c(cc2F)c(=O)c(C(=O)O)cn3C2CC2)CC1CN (stereo not given)
inactive: [12]
active: [2] 9.53 µM | [14] 11.2 µM | [3] 5.62 µM | [11] 8.91 µM | [7] 5.01 µM | [9] 5.36 µM

CCN(CC)CCOC(=O)C(c1ccccc1)C1CCCCC1 (stereo not given)
active: [9] 7.57 µM
inactive: [1] | [14] | [10] | [4] | [5] | [12] | [17] | [7] | [8]

CC/C(=C(/CC)c1ccc(O)cc1)c1ccc(O)cc1
inactive: [13] | [1] | [14] | [10] | [4] | [11] | [15] | [16] | [12] | [7]

CCCCCCCCCCCCCCCCOP(=O)([O-])OCC[N+](C)(C)C
not listed: [2] | [9] | [14]
inactive: all other assays above

CCN1CCN(c2cc3c(cc2F)c(=O)c(C(=O)O)cn3C2CC2)CC1
not listed: [1] | [3] | [9]
inactive: all other assays above

Oc1ccc(Cl)cc1Sc1cc(Cl)ccc1O
active: [3] 8.91 µM
not listed: [2] | [8] | [9] | [13] | [17] | [18]
inactive: all other assays above

c1ccc(-c2ccc(C(c3ccccc3)n3ccnc3)cc2)cc1 (stereo not given)
active: [13] 3.55 µM | [2] 8.49 µM | [14] 10 µM | [3] 2.24 µM | [4] 7.08 µM | [11] 3.16 µM | [5] 11.2 µM | [15] 7.94 µM | [6] 11.2 µM | [16] 12 µM | [17] 6.31 µM | [7] 8.91 µM | [18] 11.2 µM | [8] 2.82 µM | [9] 5.36 µM

CCCCC1=NC2(CCCC2)C(=O)N1Cc1ccc(-c2ccccc2-c2nn[nH]n2)cc1
not listed: [2] | [3] | [8] | [9] | [16] | [17]
inactive: all other assays above

CCCCOc1cc(C(=O)NCCN(CC)CC)c2ccccc2n1
not listed: [2] | [3] | [9]
inactive: all other assays above

Cc1c(C)n(Cc2ccccc2)c2ccc(C(=O)OCCN(C)C)cc12
not listed: [2] | [3] | [9]
inactive: all other assays above

CN(C(=O)CN(CCO)CC(=O)N(C)C(C)(C)Cc1ccccc1)C(C)(C)Cc1ccccc1
active: [9] 3.61 µM
not listed: [2] | [3] | [4] | [8]
inactive: all other assays above

COC(=O)[C@H]1[C@H]2C[C@H]3c4[nH]c5ccccc5c4CCN3C[C@H]2CC[C@@H]1O
inactive: [2] | [16] | [9]

CCCCc1nc(Cl)c(CO)n1Cc1ccc(-c2ccccc2-c2nn[nH]n2)cc1
active: [3] 7.94 µM | [4] 12.6 µM | [5] 10 µM | [8] 8.91 µM | [9] 10.7 µM
inactive: [1] | [10] | [6] | [12]

O=C(CCN1CCC(c2ccccc2)C1)c1ccc2c(c1)OCCO2 (stereo not given)
not listed: [2] | [5] | [11]
inactive: all other assays above

Cc1cccc(C)c1NC(=O)CN1CCN(CCCC(c2ccc(F)cc2)c2ccc(F)cc2)CC1
active: [3] 3.55 µM | [4] 3.16 µM | [11] 3.98 µM | [9] 4.55 µM
inactive: [1] | [10] | [6] | [12] | [18]

NC(=O)C(=O)N/N=C/c1ccc([N+](=O)[O-])o1
not listed: [2] | [9] | [16]
inactive: all other assays above

C[C@@H](CN(C)C)CN1c2ccccc2Sc2ccccc21
not listed: [2] | [3] | [4] | [5] | [9] | [16]
inactive: all other assays above

CCCCCCCCCCCCCCNCCO
active: [14] 10 µM | [3] 6.31 µM | [4] 14.1 µM | [9] 9.53 µM
inactive: [1] | [10] | [16] | [12] | [17] | [7] | [18] | [8]
